High-throughput results: PubChem BioAssay, several laboratories
RTF Ca sens inh – cardiac RTF calcium sensitivity inhibitors, primary screen, biochemical, IANBD-TnC fluorescence, EC70 calcium; inhibition, % at 7.15 µM; Troponin I, cardiac muscle (Homo sapiens) + Troponin T, cardiac muscle (Homo sapiens) + …; 340,000 compounds, 0.12% hits; IANBD-labeled cardiac RTF, Ca2+ fluorescence;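 active = inhibition above the mean inhibition of all tested compounds plus 3 SD, cut at about 17% in these data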;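 also: assay run at fixed EC70 calcium of 1.6 mM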
cardiac RTF act – cardiac RTF calcium sensitivity activators, primary screen, biochemical, IANBD-TnC fluorescence, EC20 calcium; IANBD-labeled TnC RTF fluorescence at EC20 calcium; 0% EC20 calcium, 100% full calcium; activation, % at 7.2 µM; 340,000 compounds, 0.24% hits; AID 493008, 2010;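 active = activation above the mean over all tested compounds plus 3 SD, cut at about 30% in these data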;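 also: rise in fluorescence read as greater calcium sensitivity of cardiac thin filaments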
CRFBP-R2 agonist – agonists of CRF-BP/CRF-R2 complex, primary screen, cell-based, HEK293, calcium dye fluorescence, uHTS. CRF-binding protein / CRF receptor 2 complex (human). 350,000 compounds, 0.46% hits. calcium dye fluorescence (FLIPR); percent of saturating CRF peptide response. activation, % at 13.2 µM;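 active = activation of at least 50%, plus an integration ratio under a set limit after plate pattern correction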;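 also: plate controls were neutral control wells without compound for no effect and CRF at EC100 for full effect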
CRFR2-BP antag – antagonists of CRF-BP/CRF-R2 complex, primary screen, cell-based, HEK293, calcium dye fluorescence, uHTS; inhibition, % at 11.8 µM; CRF-induced calcium fluorescence; 350,000 compounds, 0.59% hits; AID 588475, 2011;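 active = inhibition of the ligand-induced calcium signal above about 50% at the single tested concentration, limit read from the data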
Active calls of the source: *; nt = not tested or not shown; + = active, no number. Sampled rows, rich in hits. Any-hit rate of the full collection: about 1.3%.

SMILES	RTF Ca sens inh	cardiac RTF act	CRFBP-R2 agonist	CRFR2-BP antag
COC(=O)c1ccccc1-c1c2ccc(=N)cc-2oc2cc(N)ccc12	nt	+	176*	-92
COc1cc(CCC(=O)Nc2cc(C)cc(C)c2)cc(OC)c1OC	0	-1	-1	20
O=C1c2ccccc2-c2onc3ccc(NCCCn4ccnc4)c1c23	nt	nt	194*	-166
COc1cc(CN(C)C(C)C(=O)Nc2ccc([N+](=O)[O-])cc2Cl)ccc1OC(F)F (stereo not given)	2	2	-1	37
CC(C)CC(NC(=O)/C(=C/c1ccco1)NC(=O)c1ccc(Br)o1)C(=O)O (stereo not given)	-11	8	3	58*
CC(C)(C)c1cc[n+](-c2[nH]c(=O)sc2/C=N/NC([S-])=Nc2ccccc2)cc1	-127	81*	38	-27
O=C1C(F)=CC(COC(c2ccccc2)(c2ccccc2)c2ccccc2)OC1n1cc(F)c(=O)[nH]c1=O (stereo not given)	-5	1	55*	-45
C#CCOCCOCCOCCNc1nc(N2CCN(C(=O)CCCCCCCCCCNC(=O)Cn3cc(CCCCCN)nn3)CC2)nc(N2CCN(C(=O)CCCCCCCCCCNC(=O)[C@H](CO)n3cc(CCCCCN)nn3)CC2)n1	-1	10	38	-17
CCCNC(=O)COc1ncnc2sc(C)c(C)c12	2	-4	-1	-2
Cc1nc(CNS(=O)(=O)c2cccc(F)c2)cs1	3	1	1	-6
O=[N+]([O-])c1ccc(/C=C/C2=NN(c3ccccc3)C(c3ccco3)C2)cc1 (stereo not given)	-78	25	182*	-174
CC(=O)NNC(=S)NC(=O)c1ccc(C)cc1	0	-1	4	-11
Cc1ccc(NC(=O)c2ccccc2NS(=O)(=O)c2ccc(Cl)s2)cc1S(=O)(=O)N1CCOCC1	2	-4	43	87*
CCOC(=O)NC(O)C(=O)c1cccs1 (stereo not given)	-7	6	0	65*
COc1ccccc1NC(=O)c1ccccc1NS(=O)(=O)c1cccs1	2	0	-2	9
COc1cc(/C=N/NC(=O)c2nc(C)cc(C)n2)ccc1O	-6	1	165*	-157
CCOC(=O)CNC(=S)n1cnc(N)n1	-1	9	-2	-1
COc1ccc(/C=C/C(=O)NC(=S)NNC(=O)c2c(-c3ccccc3)noc2C)cc1	-7	5	2	3
Cc1cc(O)c(C2(O)C(=O)Nc3cc(Br)ccc32)cc1C (stereo not given)	3	1	4	121*
Cn1cc(/C=C/c2cc[n+](C)cc2)c2cc(Cl)ccc21	-178	206*	20	-14
O=C(c1ccc(S(=O)(=O)Nc2ccccc2)cc1)N1CCCC(C(F)(F)F)C1 (stereo not given)	1	-5	73*	-65
COCCNC(=S)N1CCc2cc(OC)c(OC)cc2C1COc1ccc(C(C)C)cc1 (stereo not given)	1	8	-2	50*
O=C(CSc1ccc(F)cc1)Nc1ccc(C2SCCS2)cc1	nt	nt	0	10
Cn1c2c(c(=O)n(C)c1=O)C(C(F)(F)F)(C(F)(F)F)N=C(CCC1CCCCC1)N2	-2	45*	3	-13
Nc1cc2c3c(cccc3c1)C(=O)N(CCN1CCCC1)C2=O	-19	14	66*	-56
SMILES	RTF Ca sens inh	cardiac RTF act	CRFBP-R2 agonist	CRFR2-BP antag
CN(C)c1ccc(NS(=O)(=O)c2cc(Cl)ccc2Cl)cc1	9	-5	-1	2
Cc1[nH]c(=O)[nH]c(=O)c1S(=O)(=O)N1CCCC(C(=O)N2CCN(c3ccccc3Cl)CC2)C1 (stereo not given)	-2	-6	-3	74*
COCCNC(=O)CSc1nc2ccc(N3CCOCC3)cc2c(=O)n1Cc1ccc(OC)cc1	-2	2	-1	8
CCOc1ncccc1C(=O)NCc1ccc(OC)c(OC)c1	0	-5	1	4
FC(F)(F)c1ccc(NCCc2ccccc2)nc1	0	2	-2	2
Fc1cccc(NC(=S)NCc2ccc(Cl)cc2)c1	-15	0	-3	54*
Cc1ccc(NS(=O)(=O)c2c(C)[nH]c(C)c2C(=O)N2CCCCC2)cc1F	3	-7	0	-4
O=C(CN1C(=O)NC2(CCCCC2)C1=O)Nc1ccc2[nH]c(=O)[nH]c2c1	0	-2	-1	1
CCN(CC(=O)Nc1c(F)cccc1F)C(=O)C1CCN(C(=O)Nc2ccccc2)CC1	7	-3	1	47
CCN(CC)c1ccc2cc(-c3nc4ccccc4n3C)c(=O)oc2c1	-188	102*	248*	-239
CCC(c1nnnn1C1CCCC1)N1CCN(Cc2ccccc2)CC1 (stereo not given)	-5	2	-1	103*
COC(=O)c1ccc(S(=O)(=O)NC(C)(C)C)n1C	-2	6	0	1
COCc1cc(=O)n2[nH]c(-c3ccccc3)cc2n1	-8	-4	-4	79*
Nc1ccc(Oc2ccc3c(c2)C(=O)NC3=O)cc1	2	1	-2	1
COc1ccc([N+](=O)[O-])cc1NC(=O)CSCc1ccccc1	-42	-4	-1	37
CCCC(=O)OCCNc1cc(Sc2nccn2C)c2nonc2c1[N+](=O)[O-]	-12	5	-2	52*
COc1ccc(/C=C2\CCC(C3CCCC3)C2=O)cc1OC (stereo not given)	0	-2	1	53*
CC1CCC(NC(=O)CCN2C(=O)C3CC=CCC3C2=O)CC1 (stereo not given)	-6	-4	-1	106*
O=C(Nc1nnc(C(F)(F)F)s1)c1ccc(Br)s1	12	1	98*	54*
CCN(CC)S(=O)(=O)c1ccc2c(c1)N(CC(=O)NCc1ccccn1)C(=O)CO2	4	2	2	-7
NC(=O)c1c(NC(=O)C2COc3ccccc3O2)sc2c1CCN(Cc1ccccc1)C2 (stereo not given)	-77	38*	42	-54
